How the values were obtained:
Assay in all cases: log2 ratio of Biotin-Ahx-Ub-VS probe labelling (compound/DMSO); higher = less target engagement, active = hit call of the paper (q ≤ 0.05, log2 ratio ≤ -1)
Conditions in all cases: treatment time: 3 h
[1] = compound: CCC1N(CCc2sccc12)C(=O)CCl
Outline: (§1)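 HEK293T lysate (495 µg per sample, in Tris/CHAPS/IGEPAL buffer with protease inhibitors) was treated in triplicate with compound at 50 or 200 µM or with DMSO for 3 h. It was then treated with Biotin-Ahx-Ub-VS (0.5 µM final) for 1 h. Labelled DUBs were NeutrAvidin-enriched, digested with LysC and trypsin, and run by diaPASEF LC-MS/MS. Median-normalised label-free quantities gave average log2 ratios compound/DMSO by unpaired t-test, using proteins with ≥2 unique peptides.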

[2] = compound: CN1c2ccccc2C(CS1(=O)=O)NC(=O)CCl
Outline: as §1

[3] = compound: Cl.ClCC(=O)N1CCc2ncncc2C1
Outline: as §1

[4] = compound: Cl.Cn1ncc2C(CCCc12)NC(=O)CCl
Outline: as §1

[5] = compound: ClCC(=O)NC1CCOc2ccccc12
Outline: as §1

[6] = compound: ClCC(=O)NC1CCCc2ccccc12
Outline: (§2)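 The values are mean compound-versus-vehicle ratios derived by unpaired t-test. For 3 h, triplicate HEK293T lysate samples (495 µg each) were treated with compound at a series of concentrations or with vehicle, after which Biotin-Ahx-Ub-VS was added to 0.5 µM final for 1 h. Labelled deubiquitinases were enriched with NeutrAvidin, digested with LysC and trypsin, and analysed by diaPASEF LC-MS/MS. Ratios are log2 values from global-median-normalised Spectronaut label-free quantities, using proteins with two or more unique peptides.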

[7] = compound: ClCC(=O)N[C@@H]1CCCc2ccccc12
Outline: as §2

[8] = compound: ClCC(=O)N[C@H]1CCCc2ccccc12
Outline: as §2

[9] = compound: CCC1N(CCc2cc(OC)c(Cl)cc12)C(=O)CCl
Outline: as §1

[10] = compound: CCCC1N(CCc2cc(OC)c(OC)cc12)C(=O)CCl
Outline: as §1

[11] = compound: CN(Cc1cccc(Br)c1)C(=O)CCl
Outline: as §1

[12] = compound: CN(Cc1cccc(OCc2ccccc2C)c1)C(=O)CCl
Outline: as §1

[13] = compound: CN(Cc1ccccc1)C(=O)CCl
Outline: as §1

[14] = compound: COc1ccc(CN(C)C(=O)CCl)cc1
Outline: as §1

[15] = compound: COc1cccc(CN(CCCc2ccccc2)C(=O)CCl)c1
Outline: as §1

[16] = compound: ClCC(=O)N1CCc2cc(Cl)c(Cl)cc2C1
Outline: as §1

[17] = compound: ClCC(=O)N1CCc2nc(ncc2C1)-c1ccccc1
Outline: as §1

[18] = compound: ClCC(=O)N1CCc2nocc2C1
Outline: as §1

[19] = compound: ClCC(=O)N1CCc2scc(Br)c2C1
Outline: as §1

[20] = compound: ClCC(=O)NC(C1CCCC1)c1cccs1
Outline: as §1

Measured: log2 ratio of Biotin-Ahx-Ub-VS probe labelling

USP14 (UniProt P54578)
Chain of UniProt P54578 (P54578 whole entry): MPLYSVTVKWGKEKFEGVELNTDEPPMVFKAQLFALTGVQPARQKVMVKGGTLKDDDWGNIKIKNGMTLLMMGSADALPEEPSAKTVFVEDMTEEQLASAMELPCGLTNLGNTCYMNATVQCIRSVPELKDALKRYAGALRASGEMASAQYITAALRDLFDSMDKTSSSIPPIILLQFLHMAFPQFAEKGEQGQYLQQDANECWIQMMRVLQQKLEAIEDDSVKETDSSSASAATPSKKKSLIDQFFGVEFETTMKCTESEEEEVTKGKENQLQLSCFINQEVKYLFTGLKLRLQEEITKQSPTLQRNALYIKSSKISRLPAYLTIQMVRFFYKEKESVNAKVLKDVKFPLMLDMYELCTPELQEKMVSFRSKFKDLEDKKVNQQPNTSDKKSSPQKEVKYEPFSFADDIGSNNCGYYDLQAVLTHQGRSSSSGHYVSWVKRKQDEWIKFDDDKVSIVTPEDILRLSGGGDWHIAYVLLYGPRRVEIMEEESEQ
inactive: [1]; compound concentration: 50uM -0.3 | [1]; compound concentration: 200uM -0.357 | [2]; compound concentration: 50uM -0.167 | [2]; compound concentration: 200uM -0.105 | [3]; compound concentration: 50uM 0.049 | [3]; compound concentration: 200uM -0.23 | [4]; compound concentration: 50uM 0.132 | [4]; compound concentration: 200uM 0.0271 | [5]; compound concentration: 50uM -0.194 | [5]; compound concentration: 200uM -0.0567 | [6]; compound concentration: 0.78uM -0.378 | [6]; compound concentration: 1.56uM -0.128 | [6]; compound concentration: 3.13uM -0.334 | [6]; compound concentration: 6.25uM -0.143 | [6]; compound concentration: 12.5uM -0.315 | [6]; compound concentration: 25uM -0.455 | [6]; compound concentration: 50uM -0.285 | [6]; compound concentration: 100uM -0.509 | [6]; compound concentration: 200uM -0.231 | [7]; compound concentration: 0.78uM -0.393 | [7]; compound concentration: 1.56uM -0.0826 | [7]; compound concentration: 3.13uM -0.368 | [7]; compound concentration: 6.25uM -0.447 | [7]; compound concentration: 12.5uM -0.296 | [7]; compound concentration: 25uM -0.25 | [7]; compound concentration: 50uM -0.116 | [7]; compound concentration: 100uM -0.289 | [7]; compound concentration: 200uM -0.289 | [8]; compound concentration: 0.78uM -0.158 | [8]; compound concentration: 1.56uM -0.187 | [8]; compound concentration: 3.13uM -0.308 | [8]; compound concentration: 6.25uM -0.249 | [8]; compound concentration: 12.5uM -0.442 | [8]; compound concentration: 25uM -0.253 | [8]; compound concentration: 50uM -0.322 | [8]; compound concentration: 100uM -0.332 | [8]; compound concentration: 200uM -0.157 | [9]; compound concentration: 50uM -0.071 | [9]; compound concentration: 200uM -0.127 | [10]; compound concentration: 50uM -0.132 | [10]; compound concentration: 200uM 0.0879 | [11]; compound concentration: 50uM -0.191 | [11]; compound concentration: 200uM -0.555 | [12]; compound concentration: 50uM -0.544 | [12]; compound concentration: 200uM -0.62 | [13]; compound concentration: 50uM -0.14 | [13]; compound concentration: 200uM 0.0709 | [14]; compound concentration: 50uM -0.127 | [14]; compound concentration: 200uM -0.0256 | [15]; compound concentration: 50uM -0.187 | [15]; compound concentration: 200uM -0.626 | [16]; compound concentration: 50uM -0.137 | [16]; compound concentration: 200uM -0.35 | [17]; compound concentration: 50uM 0.0498 | [17]; compound concentration: 200uM 0.0841 | [18]; compound concentration: 50uM -0.186 | [18]; compound concentration: 200uM -0.17 | [19]; compound concentration: 50uM -0.438 | [20]; compound concentration: 50uM -0.115 | [20]; compound concentration: 200uM -0.1
active: [19]; compound concentration: 200uM -1

USP7 (UniProt Q93009)
Chain of UniProt Q93009 (Q93009 whole entry, looked up): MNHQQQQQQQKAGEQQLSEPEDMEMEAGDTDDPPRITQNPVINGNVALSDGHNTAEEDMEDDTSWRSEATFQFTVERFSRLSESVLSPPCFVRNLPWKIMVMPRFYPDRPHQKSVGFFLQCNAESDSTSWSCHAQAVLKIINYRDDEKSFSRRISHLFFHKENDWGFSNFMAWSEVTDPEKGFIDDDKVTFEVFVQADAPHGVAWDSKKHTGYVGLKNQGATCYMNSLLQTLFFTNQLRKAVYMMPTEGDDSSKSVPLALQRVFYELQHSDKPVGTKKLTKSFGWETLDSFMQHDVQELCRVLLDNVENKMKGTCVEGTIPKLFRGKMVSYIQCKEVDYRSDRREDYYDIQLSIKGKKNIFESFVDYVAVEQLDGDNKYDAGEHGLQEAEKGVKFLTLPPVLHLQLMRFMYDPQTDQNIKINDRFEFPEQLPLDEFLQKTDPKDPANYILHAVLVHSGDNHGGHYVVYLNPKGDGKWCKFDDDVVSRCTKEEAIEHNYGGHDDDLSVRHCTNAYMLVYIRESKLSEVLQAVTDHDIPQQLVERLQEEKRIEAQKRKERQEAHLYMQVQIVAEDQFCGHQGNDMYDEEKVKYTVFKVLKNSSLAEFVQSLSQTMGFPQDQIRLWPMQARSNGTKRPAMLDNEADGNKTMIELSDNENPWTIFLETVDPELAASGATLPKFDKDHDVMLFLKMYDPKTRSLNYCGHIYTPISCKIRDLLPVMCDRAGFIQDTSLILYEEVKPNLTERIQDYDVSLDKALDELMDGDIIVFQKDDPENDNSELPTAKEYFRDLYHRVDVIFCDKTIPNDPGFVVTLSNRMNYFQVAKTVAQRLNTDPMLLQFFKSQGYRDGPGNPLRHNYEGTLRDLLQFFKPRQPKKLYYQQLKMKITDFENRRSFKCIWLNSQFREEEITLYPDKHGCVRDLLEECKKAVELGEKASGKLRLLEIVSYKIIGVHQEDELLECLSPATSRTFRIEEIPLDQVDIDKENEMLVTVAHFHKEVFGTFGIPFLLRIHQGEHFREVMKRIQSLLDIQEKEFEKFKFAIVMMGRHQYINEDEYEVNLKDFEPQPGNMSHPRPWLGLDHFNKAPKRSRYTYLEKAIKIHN
inactive: [1]; compound concentration: 50uM -0.421 | [2]; compound concentration: 50uM -0.133 | [2]; compound concentration: 200uM -0.121 | [3]; compound concentration: 50uM -0.0285 | [3]; compound concentration: 200uM -0.558 | [4]; compound concentration: 50uM 0.09 | [4]; compound concentration: 200uM -0.0475 | [5]; compound concentration: 50uM -0.0159 | [5]; compound concentration: 200uM -0.18 | [6]; compound concentration: 0.78uM -0.0291 | [6]; compound concentration: 1.56uM 0.0294 | [6]; compound concentration: 3.13uM -0.0887 | [6]; compound concentration: 6.25uM -0.0846 | [6]; compound concentration: 12.5uM -0.0893 | [6]; compound concentration: 25uM -0.157 | [6]; compound concentration: 50uM -0.0846 | [6]; compound concentration: 100uM -0.00996 | [6]; compound concentration: 200uM -0.173 | [7]; compound concentration: 0.78uM -0.245 | [7]; compound concentration: 1.56uM -0.104 | [7]; compound concentration: 3.13uM -0.126 | [7]; compound concentration: 6.25uM -0.0886 | [7]; compound concentration: 12.5uM -0.122 | [7]; compound concentration: 25uM -0.125 | [7]; compound concentration: 50uM -0.161 | [7]; compound concentration: 100uM -0.145 | [7]; compound concentration: 200uM -0.261 | [8]; compound concentration: 0.78uM -0.0919 | [8]; compound concentration: 1.56uM -0.155 | [8]; compound concentration: 3.13uM -0.109 | [8]; compound concentration: 6.25uM 0.00463 | [8]; compound concentration: 12.5uM -0.0828 | [8]; compound concentration: 25uM -0.0804 | [8]; compound concentration: 50uM -0.017 | [8]; compound concentration: 100uM -0.124 | [8]; compound concentration: 200uM -0.255 | [9]; compound concentration: 50uM -0.321 | [10]; compound concentration: 50uM -0.397 | [11]; compound concentration: 50uM -0.88 | [12]; compound concentration: 50uM -0.769 | [13]; compound concentration: 50uM -0.517 | [14]; compound concentration: 50uM -0.358 | [15]; compound concentration: 50uM -0.387 | [17]; compound concentration: 50uM -0.461 | [18]; compound concentration: 50uM -0.316 | [18]; compound concentration: 200uM -0.618 | [19]; compound concentration: 50uM -0.698 | [20]; compound concentration: 50uM 0.0363 | [20]; compound concentration: 200uM -0.1
active: [1]; compound concentration: 200uM -1.24 | [9]; compound concentration: 200uM -1.17 | [10]; compound concentration: 200uM -1.18 | [11]; compound concentration: 200uM -1.84 | [12]; compound concentration: 200uM -1.62 | [13]; compound concentration: 200uM -1.2 | [14]; compound concentration: 200uM -1.04 | [15]; compound concentration: 200uM -1.22 | [16]; compound concentration: 50uM -1.57 | [16]; compound concentration: 200uM -2.52 | [17]; compound concentration: 200uM -1.58 | [19]; compound concentration: 200uM -2.08

EIF3H (UniProt O15372)
Chain of UniProt O15372 (O15372 whole entry): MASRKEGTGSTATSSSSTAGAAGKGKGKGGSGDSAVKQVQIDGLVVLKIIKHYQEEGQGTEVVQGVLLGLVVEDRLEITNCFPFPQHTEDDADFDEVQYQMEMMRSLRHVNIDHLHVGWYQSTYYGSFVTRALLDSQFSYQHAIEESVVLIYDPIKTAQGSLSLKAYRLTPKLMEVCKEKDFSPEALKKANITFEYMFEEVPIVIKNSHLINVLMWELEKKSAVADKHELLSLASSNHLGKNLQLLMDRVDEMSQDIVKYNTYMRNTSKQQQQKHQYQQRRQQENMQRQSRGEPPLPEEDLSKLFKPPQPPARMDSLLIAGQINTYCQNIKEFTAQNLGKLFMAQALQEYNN
inactive: [1]; compound concentration: 50uM 4e-05 | [1]; compound concentration: 200uM -0.0195 | [2]; compound concentration: 50uM 0.0525 | [2]; compound concentration: 200uM 0.0675 | [3]; compound concentration: 50uM -0.0138 | [3]; compound concentration: 200uM -0.124 | [4]; compound concentration: 50uM -0.0892 | [4]; compound concentration: 200uM -0.0788 | [5]; compound concentration: 50uM 0.0209 | [5]; compound concentration: 200uM -0.0491 | [6]; compound concentration: 0.78uM -0.172 | [6]; compound concentration: 1.56uM 0.005 | [6]; compound concentration: 3.13uM 0.0821 | [6]; compound concentration: 6.25uM -0.12 | [6]; compound concentration: 12.5uM -0.146 | [6]; compound concentration: 25uM -0.153 | [6]; compound concentration: 50uM 0.125 | [6]; compound concentration: 100uM 0.0329 | [6]; compound concentration: 200uM -0.275 | [7]; compound concentration: 0.78uM -0.105 | [7]; compound concentration: 1.56uM 0.0364 | [7]; compound concentration: 3.13uM -0.02 | [7]; compound concentration: 6.25uM 0.0572 | [7]; compound concentration: 12.5uM 0.182 | [7]; compound concentration: 25uM -0.109 | [7]; compound concentration: 50uM 0.0801 | [7]; compound concentration: 100uM 0.0419 | [7]; compound concentration: 200uM 0.454 | [8]; compound concentration: 0.78uM 0.0712 | [8]; compound concentration: 1.56uM -0.0618 | [8]; compound concentration: 3.13uM -0.213 | [8]; compound concentration: 6.25uM 0.288 | [8]; compound concentration: 12.5uM 0.201 | [8]; compound concentration: 25uM 0.184 | [8]; compound concentration: 50uM 0.306 | [8]; compound concentration: 100uM -0.0743 | [8]; compound concentration: 200uM 0.179 | [9]; compound concentration: 50uM -0.165 | [9]; compound concentration: 200uM -0.139 | [10]; compound concentration: 50uM 0.00258 | [10]; compound concentration: 200uM 0.0942 | [11]; compound concentration: 50uM -0.0499 | [11]; compound concentration: 200uM -0.495 | [12]; compound concentration: 50uM -0.0626 | [12]; compound concentration: 200uM -0.0695 | [13]; compound concentration: 50uM -0.0247 | [13]; compound concentration: 200uM -0.0426 | [14]; compound concentration: 50uM -0.128 | [14]; compound concentration: 200uM 0.0275 | [15]; compound concentration: 50uM 0.0566 | [15]; compound concentration: 200uM 0.0114 | [16]; compound concentration: 50uM -0.344 | [16]; compound concentration: 200uM 0.309 | [17]; compound concentration: 50uM -0.162 | [17]; compound concentration: 200uM 0.025 | [18]; compound concentration: 50uM 0.0895 | [18]; compound concentration: 200uM -0.349 | [19]; compound concentration: 50uM -0.0247 | [19]; compound concentration: 200uM 0.0406 | [20]; compound concentration: 50uM -0.136 | [20]; compound concentration: 200uM 0.0107
